A word on the inhibition: it is the change of the read-out against control, counted positive when it falls.

Molecules are shown by their SMILES. Values joined by “and” are separate entries in the source; they are usually repeats but may differ in a detail not shown here. Equal entries are not always repeated. Out of some 640,000 compounds screened, about 9,300 (1.5%) were called active. Many of the other results were omitted from the sample, so actives are more common in it than they were. A number with no mark means an inactive call. No stated cut-off is given here; in the data, active means inhibition above about 32%; inactive means the rest.

The values below come from PubChem BioAssay AID1259422 (The Scripps Research Institute Molecular Screening Center, 2018).

The experiment in a line: TEAD-YAP interaction inhibition, primary screen, TEAD-YAP interaction inhibitor project, luminescence, HEK-TIYL cells (AID 1259422).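 Further: 0% = median of test compound wells and 100% = reference inhibitor wells.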 The following applies: TEAD-Gal4/YAP UAS-luciferase luminescence, at 9.12 µM, stronger effect = higher value.
As for `COc1ccc(-c2cnnc(N(C)CCC3CCOCC3)n2)cc1`, the inhibition was -22.1%.

`NC(=O)c1ccc(-c2nc(NCCO)c3ncn(-c4ccsc4)c3n2)cc1`: the inhibition was 18.6%.

Consider `CS(=O)(=O)N(CC(=O)NCCC1=CCCCC1)c1ccc(OCc2ccccc2)cc1`, for which the inhibition was 5.23%.

Consider `CCOc1ccccc1C1C(C#N)=C(N)Oc2ccc3ccccc3c21` (stereo not given), for which the inhibition was -6.22%.

As for `CC1=CN2C(=O)NC(C(F)(F)F)(C(F)(F)F)N=C2S1`, the inhibition was -16.6%.

Take `CCN(CC)c1ccc2cc(-c3nc4ccc(Cl)cc4[nH]3)c(=O)oc2c1`: the inhibition is 25.2%.

As for `Cc1ccc(C(C)C)c(OC(=O)c2cc(-c3ccc(Cl)cc3)nc3ccc(C)cc23)c1`, the inhibition is -8.87%.

As for `Cn1c(=O)c(=O)n(C)c2cc(S(=O)(=O)N3CCCc4ccccc43)ccc21`, the inhibition was -1.32%.

Take `CCN1/C(=C/c2ccc3cc(C)ccc3[n+]2CC)Sc2ccc(OC)cc21`: the inhibition was 83.3% (active).

With `Cc1cc(NC(=O)COc2ccccc2Br)no1`, the inhibition was -74.2%.

On to `CCOC(=O)C1=C(C)NC2=C(C(=O)c3ccccc32)C1c1cccc(F)c1` (stereo not given), for which the inhibition is -6.85%.

Take `Cn1c(/N=C/c2nc(-c3cccc4ccccc34)oc2O)nc2ccccc21`: the inhibition is -6.43%.

`c1cncc(Nc2nc(NCc3nc4ccccc4[nH]3)c3ncn(-c4ccsc4)c3n2)c1`: the inhibition was 84.1% (active).

Consider `Nc1nc(=O)n(C2OC(CO)C(O)C2O)cc1Br` (stereo not given), for which the inhibition is 5.2%.

Turning to `C=CCn1c(SCC(=O)N2CCOCC2)nc2scc(-c3ccccc3Cl)c2c1=O`, the inhibition was 49.9% (active).

Turning to `COc1cc(-c2cnn3c(N4CCOCC4)ccnc23)cc(OC)c1OC`, the inhibition was 76.6% (active).

With `O=C(CNC(=O)c1ccc(Br)o1)OCC(=O)c1ccc(Br)cc1`, the inhibition was 4.37%.

For the compound `CCOC(=O)c1c(NC(=O)CSc2nnc(CNC(=O)c3ccc([N+](=O)[O-])cc3)n2CCc2ccccc2)sc2c1CCCCC2`, the inhibition was -6.86%.

Take `O=C1C(=O)N(Cc2cccnc2)C(c2cccc(Br)c2)/C1=C(/O)c1ccccc1` (stereo not given): the inhibition was -12.1%.

For the compound `OC1CCN(c2ccnc3c(-c4ccoc4)cnn23)CC1`, the inhibition was -22.8%.

With `CC(=O)Nc1cccc(-c2nc3cccnc3s2)c1`, the inhibition is -43.1%.

Take `CCc1ccc(NC(=O)C2CCN(S(=O)(=O)c3ccc4c(c3)CCC(=O)N4)CC2)cc1`: the inhibition is -10.1%.

`Cc1cccc(NC(c2cccc(F)c2)c2ccc3ccc(C)nc3c2O)n1` (stereo not given): the inhibition is 1.53%.

For the compound `CCCc1cc(=O)[nH]c2nnc(SCC(=O)Nc3cc(OC)ccc3OC)n12`, the inhibition is -0.38%.

For the compound `OC1CCN(c2ccc(Nc3nccc(-c4cc(N5CCOCC5)cc(C(F)(F)F)c4)n3)cc2)CC1`, the inhibition was 31.8%.

For `O=C(NC1CC1)c1ccc(-c2nc3ccc(C(=O)NC4CCN(Cc5ccccc5)CC4)cc3s2)cc1`, the inhibition was -0.23%.

Regarding `COc1cccc(CCC(=O)N2CCC(CCC(=O)N(C)Cc3ccccc3)CC2)c1`, the inhibition is 4.53%.

In the case of `CC(=O)Nc1ccc(Nc2nc(-c3ccccc3)nc3c2ncn3C(C)C)cc1`, the inhibition is 18%.

Take `O=C(Oc1cccc(NC(=O)c2ccccc2Cl)c1)c1ccc(Br)c(S(=O)(=O)N2CCCCC2)c1`: the inhibition was 41.8% (active).

Regarding `O=C(Cn1cnc2ccc(Br)cc2c1=O)OC1CCCCC1`, the inhibition was -11.3%.

Regarding `Cc1ccc2nc(NCc3ccccc3)nc(-c3ccccc3)c2c1`, the inhibition was -0.32%.

As to `COC(=O)c1cccc(NS(=O)(=O)c2ccc3ccccc3c2)c1C`, the inhibition is -7.45%.

Take `COc1ccc(-c2cnnc(N(C)Cc3cnn(C)c3)n2)cc1`: the inhibition was 36.4% (active).

On to `Cc1cccc(-c2nc(-c3ccc(Cl)cc3)no2)c1`, for which the inhibition is -40.1%.

As to `CCOC(=O)C1=C(C)N=c2s/c(=C\c3ccc(N(C)C)c(Br)c3)c(=O)n2C1c1ccc(OC)c(OC)c1` (stereo not given), the inhibition is -28.6%.

`O=C1CSC(c2ccc(F)c(F)c2)N1c1ccc(Br)cc1` (stereo not given): the inhibition was -4.77%.

Turning to `COc1cccc(OCC(=O)N2CCC3(CC2)OCc2ccccc2O3)c1`, the inhibition was -8.9%.

For `CCCCSCCC(=O)O`, the inhibition was -16.4%.

On to `Cn1nnc2c(N3CCN(CC(=O)Nc4ccccc4F)CC3)ncnc21`, for which the inhibition is 3.56%.

Turning to `CC(=O)c1ccc(NC(=O)/C=C/c2cccc([N+](=O)[O-])c2)cc1`, the inhibition is -22.5%.

Take `COC(=O)c1ccc(C(=O)NCC2CCC3(CCN(Cc4ccccn4)CC3)O2)cc1` (stereo not given): the inhibition is 9.59%.

Consider `N#CCCNc1ncc(-c2ccc(Cl)cc2)cn1`, for which the inhibition was -8.87%.

As to `COCCOC(=O)C1=C(C)NC2=C(C(=O)CC(c3cccs3)C2)C1c1ccc(C)s1` (stereo not given), the inhibition is 16% and 7.86%.

With `COc1ccc(Cl)cc1NC(=S)NC(C)c1ccncc1` (stereo not given), the inhibition is 2.52%.

As to `CCOc1ccc(C(C)NC(=O)Cc2ccccc2)cc1` (stereo not given), the inhibition is 13.1%.

`CCN(CC)CCCN(Cc1ccco1)C(=S)Nc1cc(C)c(Cl)cc1OC`: the inhibition was 3.59%.

Take `Cc1ccc(-c2c(Nc3cccc(F)c3)c(=O)c2=O)cc1C`: the inhibition was 53.5% (active).

As for `CC(C)(C)NC(=O)c1cc2nc(-c3ccco3)cc(C(F)(F)F)n2n1`, the inhibition is -0.09%.

As to `c1ccc(CN2CCC(Nc3nc(Nc4ccc(N5CCOCC5)cc4)c4ncn(C5CCCCC5)c4n3)CC2)cc1`, the inhibition was 7.35%.

As for `CCOc1ccc(-n2c(SCc3cc(C(C)=O)ccc3OC)nc3c(sc(=S)n3-c3ccccc3)c2=O)cc1`, the inhibition is -3.25%.

For `COc1ccc(NC(=O)c2ccco2)cc1NC(=O)c1ccc(-c2ccccc2[N+](=O)[O-])o1`, the inhibition is 34.4% (active).

Regarding `COc1ccc2c(c1)CC(C(=O)Nc1ccc(-c3ccncc3)cc1OC(C)CN(C)C)CO2` (stereo not given), the inhibition was -0.11%.

In the case of `CS(=O)(=O)c1ncc(Cl)c(C(=O)Nc2ccc(Cl)c(C(F)(F)F)c2)n1`, the inhibition is 51% (active).

For the compound `Cc1cccc(N2CCN(C(=O)c3cccc(N4C(=O)C(C)CS4(=O)=O)c3)CC2)c1` (stereo not given), the inhibition is -2.6%.

With `CCN(CC)CCOc1ccc(Nc2cc(Nc3ccccc3C(=O)NC)c(C(F)(F)F)cn2)c(OC)c1`, the inhibition was 83.4% (active).

For `CCOC(=O)CSc1ccc(C(=O)N2CCN(c3ccccc3OC)CC2)cc1[N+](=O)[O-]`, the inhibition is 3.32%.

As for `COc1ccc(C(=O)COC(=O)COc2ccccc2C#N)c(OC)c1`, the inhibition is 7.04%.

For the compound `C=CCc1ccc(OCCN2CC(C)OC(C)C2)c(OC)c1` (stereo not given), the inhibition is -7.73%.

On to `CC(C)n1c(C2COc3ccccc3O2)nc2ncc(-c3ccncc3)cc21` (stereo not given), for which the inhibition was 33% (active).

On to `O=[N+]([O-])c1ccc2oc(-c3cccc(O)c3)nc2c1`, for which the inhibition is 73.9% (active).
